{
  "source": "PubChem BioAssay (NCATS)",
  "note": "Results filed as inconclusive are left out. A number with no mark means an inactive call. Calls follow the shape of the dose curve; as a rule, active = well fitted curve in the direction sought with a large enough effect; inconclusive = small, poorly fitted or top-dose-only effect, or another doubt; inactive = no such curve, though single readings can be large or run the other way.",
  "data": [
    {"target": "Nuclear receptor subfamily 1 group I member 2 (Homo sapiens) (UniProt O75469)", "sequence (O75469 whole entry, looked up)": "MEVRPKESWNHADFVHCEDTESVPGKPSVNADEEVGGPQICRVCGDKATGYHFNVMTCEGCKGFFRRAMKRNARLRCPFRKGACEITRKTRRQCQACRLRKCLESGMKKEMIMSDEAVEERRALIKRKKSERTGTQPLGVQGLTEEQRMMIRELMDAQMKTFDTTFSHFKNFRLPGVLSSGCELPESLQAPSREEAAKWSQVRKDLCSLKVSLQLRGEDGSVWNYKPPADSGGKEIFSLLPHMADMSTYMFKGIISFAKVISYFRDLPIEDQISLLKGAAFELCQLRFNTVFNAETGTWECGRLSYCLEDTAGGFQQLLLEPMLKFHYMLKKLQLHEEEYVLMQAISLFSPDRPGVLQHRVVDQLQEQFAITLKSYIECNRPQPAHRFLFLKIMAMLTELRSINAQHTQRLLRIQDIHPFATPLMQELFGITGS", "test": "Dual reporter qHTS for antagonist of Pregnane X Receptor (hPXR) against the NCATS DSHEA and TCM libraries: Luminescence Readout (AID 1920060); also: 0% is about no effect", "settings": "hPXR dual reporter cells, luciferase luminescence, antagonist mode; series mostly up to 40 µM; activity change, negative = inhibition: at the top concentration", "method_in_brief": "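hPXR-Luc HepG2 cells exposed 24 h at 37 C to compounds with 2 uM rifampicin in antagonist mode; luciferase luminescence measured by ONE-Glo, with CellTiter-Fluor viability read beforehand.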", "values": [
      {"compound": "O=C(/C=C/c1ccc(O)c(O)c1)OC1[C@H](O)CC(O)(C(=O)O)C[C@@H]1O", "note": "(stereo partly specified)", "activity change, negative = inhibition": "8.26%"},
      {"compound": "COc1ccccc1/C=C/C=O", "activity change, negative = inhibition": "-19.3% [at 68.2 µM]"},
      {"compound": "CCCCCCCCCCCC(=O)O", "activity change, negative = inhibition": "-8.18%"},
      {"compound": "C=C(C)[C@H]1CC=C(CO)CC1", "activity change, negative = inhibition": "-29.1%"},
      {"compound": "CCCCCCCC/C=C/CCCCCCCC(=O)O", "activity change, negative = inhibition": "-7.36%"},
      {"compound": "CC1=C2[C@H]([C@@H](C)CC[C@@H]2/C=C(\\C)C(=O)O)[C@@H](O)C1", "activity change, negative = inhibition": "-32.4%"},
      {"compound": "O=c1cc(-c2ccc(O)c(O)c2)oc2cc(O[C@@H]3O[C@@H](CO)[C@@H](O)[C@@H](O)[C@H]3O)cc(O)c12", "activity change, negative = inhibition": "2.62%"},
      {"compound": "Cc1ccc(O)c(O)c1", "activity change, negative = inhibition": "179% [at 68.2 µM]"},
      {"compound": "CCCCCCCCC/C=C/C(=O)CCc1ccc(O)c(OC)c1", "activity change, negative = inhibition": "51.3%"},
      {"compound": "CCCCCCCC/C=C/CCCCCCCCCC(=O)O", "activity change, negative = inhibition": "-18.1%"},
      {"compound": "CCCCCC/C=C/CCCCCCCCCC(=O)O", "activity change, negative = inhibition": "9.44%"}
    ]}
  ]
}
